From PubChem BioAssay (Tox21)
Inconclusive results are not listed. Unmarked numbers belong to inactive results. The source made the active and inactive calls. Calls follow the shape of the dose curve; as a rule, active = well fitted cell-killing curve with a large enough effect in the repeat runs; inconclusive = weak or mixed curves, or effect the other way; inactive = flat fitted curve, though single readings scatter.

Test: qHTS RealTime-Glo MT Cell Viability Assay in HEK293 cells - 16 hour (AID 1224872); also: nearly all actives have a fitted effect of over 50% in size; as to activity change, negative = cytotoxicity: top concentration of the series differs between compounds
Settings: RealTime-Glo luminescence; series mostly up to 76.8 µM; activity change, negative = cytotoxicity: at the top concentration
Source text: National Center for Advancing Translational Sciences [NCATS]
NIH Chemical Genomics Center [NCGC]
U.S. Environmental Protection Agency [EPA]
National Institutes of Environmental Health Sciences [NIEHS]
National Toxicology Program [NTP]
U.S. Food and Drug Administration [FDA]
Measure of cell viability is critical in the cell-base assay. Analysis of cell viability is necessary for the characterization of cell responses to cytotoxic drugs and environmental stress. A RealTime-Glo MT Cell Viability Assay to monitor cell viability in real time of continues cell culture during 40 hours of compound treatment was used to screen Tox21 10K library compounds in Hek293 cells. The RealTime-Glo MT Cell Viability Assay is a nonlytic, homogeneous, bioluminescent method to measure cell viability in real time using a simple, plate-based method. The assay involves adding NanoLuc luciferase and a cell-permeant prosubstrate to cells in culture. Viable cells reduce the proprietary prosubstrate to generate a substrate for NanoLuc luciferase. This substrate diffuses from cells into the surrounding culture medium, where it is rapidly used by the NanoLuc Enzyme to produce a luminescent signal. The signal correlates with the number of viable cells, making the assay well suited for cytotoxicity studies.
Tox21 Assay Protocol Summary:
The mixture of Hek293 cell suspension and reagents were dispensed at 600cells/6 ul/well in 1536-well tissue culture treated black solid bottom plates using a Multidrop dispenser. After the assay plates were incubated at a 37 C/5% CO2 incubator for 5 hours, 23 nL of compounds dissolved in DMSO, positive and negative controls was transferred to the assay plate by a pintool work station. The plates were incubated at 37 C for 40 hours. The luminescence intensity were measured at 0h, 8h, 16h, 24h, 32h and 40h time points using ViewLux plate reader during compound treatment.
% is scaled to controls: 0 for no effect and ±100 for the full control effect; potency is read from the fitted curve at half-maximal effect.

| Structure (SMILES) | activity change, negative = cytotoxicity | Potency |
| --- | --- | --- |
| CC(C)=CCC1C(=O)N(c2ccccc2)N(c2ccccc2)C1=O | 5.02% [at 35.3 µM] |  |
| C[C@H]1C[C@H](O)c2ccsc2S1(=O)=O | 3.91% [at 35.3 µM] |  |
| CCCCCCCC/C=C\CCCCCCCCCCCC(=O)O | 4.41% |  |
| CCCC(=O)C(=O)O | 7.48% |  |
| CCOC(C)=O | -1.09% |  |
| CCCCCCC(C)(C)C(=O)O | 0.956% |  |
| NNC(=O)CP(=O)(c1ccccc1)c1ccccc1 | 0.0264% [at 35.3 µM] |  |
| CCC1NC(=O)c2cc(S(N)(=O)=O)c(Cl)cc2N1 (stereo not given) | 8.03% [at 35.3 µM] |  |
| COc1ccccc1NC(=O)c1cc2ccccc2cc1O |  | 24.5 µM (active) |
| O=C(/C=C/c1ccccc1)OCCc1ccccc1 | -6.82% |  |
| CC(=O)OCC[N+](C)(C)C | -3.12% [at 35.3 µM] |  |
| CN1C(=O)N(c2ccccc2Br)Cc2cnc(Nc3ccc4c(c3)OCC(CO)O4)nc21 (stereo not given) |  | 6.92 µM (active) |
| O=C1NCCN1CCO | 11.2% |  |
| CO/N=C(/C(=O)N[C@@H]1C(=O)N2C(C(=O)O)=C(COC(N)=O)CS[C@H]12)c1ccco1 | -2.51% |  |
| CCOC(=O)c1ccc(O)c(O)c1 | -4.43% [at 35.3 µM] |  |
| O=C(Cn1ccnc1[N+](=O)[O-])NCCO | 6.28% [at 35.3 µM] |  |
| CC(=O)OCC(=O)NCCCOc1cccc(CN2CCCCC2)c1 | 1.95% [at 35.3 µM] |  |
| CC(O)c1ccccc1 (stereo not given) | 20.1% |  |
| CC(C)C=O | 1.28% |  |
| CC(C)=CCC/C(C)=C/CC/C(C)=C/CCC(=O)OC/C=C(\C)CCC=C(C)C | -0.952% [at 35.3 µM] |  |

| Structure (SMILES) | activity change, negative = cytotoxicity | Potency |
| --- | --- | --- |
| Nc1ncnc2c1ncn2[C@H]1CC[C@@H](CO)O1 | 22.8% |  |
| CCCCCCCCCCCCCCN(CCO)CCO |  | 49 µM (active) |
| CN(C)CCN1C(=O)c2ccccc2N(C)c2ccccc21 | 0.106% [at 35.3 µM] |  |
| NC1[C@H]2CN(c3nc4c(cc3F)c(=O)c(C(=O)O)cn4-c3ccc(F)cc3F)C[C@@H]12 (stereo not given in full) | -8.67% [at 35.3 µM] |  |
| Cc1ccccc1S | -16.2% [at 35.3 µM] |  |
| N#CCCN(CCO)CCO | 5.38% |  |
| CCC(C)COC(C)=O (stereo not given) | 0.824% |  |
| CCOC(=O)OC(C)OC(=O)[C@@H]1N2C(=O)[C@@H](NC(=O)[C@H](N)c3ccccc3)[C@H]2SC1(C)C (stereo not given in full) | -2.37% [at 35.3 µM] |  |
| O=C(CCc1ccc(O)cc1)c1c(O)cc(O)cc1O |  | 25.1 µM (active) |
| Oc1cccc(O)c1O | 1.97% |  |
| O=C(CCCN1CC=C(n2c(=O)[nH]c3ccccc32)CC1)c1ccc(F)cc1 |  | 9.52 µM (active) |
| COc1cc(N)c(Cl)cc1C(=O)NC1CCN(CCCOc2ccc(F)cc2)CC1OC (stereo not given) |  | 2.39 µM (active) |
| C=C1C[C@@]23CC[C@H]4[C@@](C)(CCC[C@@]4(C)C(=O)O[C@@H]4O[C@H](CO)[C@@H](O)[C@H](O)[C@H]4O)[C@@H]2CC[C@]1(O[C@@H]1O[C@H](CO)[C@@H](O)[C@H](O[C@@H]2O[C@H](CO)[C@@H](O)[C@H](O)[C@H]2O)[C@H]1O[C@@H]1O[C@H](CO)[C@@H](O)[C@H](O)[C@H]1O)C3 | 6.8% |  |
| O=C1NC(=O)c2cc([N+](=O)[O-])ccc21 | 4.39% |  |
| CCCCCC[C@@H](O)C/C=C\CCCCCCCC(=O)OCC(O)CO (stereo not given in full) | -1.88% |  |
| OC(CCN1CCCC1)(c1ccccc1)C1CCCCC1 (stereo not given) | -3.39% [at 35.3 µM] |  |
| C[C@H]1c2cccc(O)c2C(O)=C2C(=O)[C@]3(O)C(O)=C(C(N)=O)C(=O)[C@@H](N(C)C)[C@@H]3[C@@H](O)[C@@H]21 | -0.854% [at 35.3 µM] |  |
| CCOC(=O)[C@H](CCc1ccccc1)N[C@@H](C)C(=O)N(CC(=O)O)C1Cc2ccccc2C1 | 10.6% [at 35.3 µM] |  |
| COc1ccccc1Oc1c(NS(=O)(=O)c2ccc(C(C)(C)C)cc2)nc(-c2ncccn2)nc1OCCO | -2.28% [at 35.3 µM] |  |
| CCCCCCCCOc1ccc(C(=O)O)cc1 | -4.24% |  |
